High-throughput results from PubChem.
This is a sample that favours compounds with a hit; in the whole collection about 3.3% have one here.
RE007 growth inh = less growth of the S. pombe RE007 Vpr strain | S. pombe RE007 Vpr strain, BacTiter-Glo ATP luminescence, 24 h | Potency, µM (highest dose often 92.2 µM), for the others: at the top dose activity change, negative = less growth, usual class: inhibitors | actives 0.21% (n = 360,000) | AID 651644; active means well fitted falling curve with a large enough effect; inconclusive means small, poorly fitted or top-dose-only effect; inactive means no such curve, though single readings can be large or run the other way; further: nearly all actives have a fitted effect of over 50% in size
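Fission yeast strain RE007, carrying one chromosomally integrated HIV-1 vpr copy, was seeded at OD 0.01 in PMG+AL medium with 23 nL pinned compound. After 24 h at 30 °C and 99% humidity, viability was read by BacTiter-Glo luminescence.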
TbPYK inhibitor = inhibitors of Trypanosoma brucei pyruvate kinase; TbPYK enzyme, Kinase-Glo Plus ATP luminescence, 45 min; Potency, µM (doses to about 76.8 µM), without a hit: top-dose activity, negative = inhibition, usual class: inhibitors; actives 0.12% (n = 410,000); AID 624173; further: nearly all actives have a fitted effect of over 50% in size
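Quantitative HTS: titrated library compounds versus trypanosomal pyruvate kinase in TEA buffer (pH 7.2) containing KCl, MgCl2, BSA and Tween-20. Reactions were initiated with ADP, 130 uM final. Kinase-Glo Plus luminescence was read after 45 min at RT.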
Sm TGR inh = S. mansoni TGR enzyme inhibition. Q962Y6. purified TGR, DTNB reduction, TNB absorbance 405 nm. Potency, µM (top dose mostly 114 µM), inactives show top-dose activity change, negative = inhibition, actives largely listed as inhibitors. actives 3% (n = 360,000); further: nearly all actives have a fitted effect of over 60% in size
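Kinetic colorimetric format: TGR-catalysed, NADPH-driven DTNB reduction monitored via TNB absorbance. Enzyme dispensed at 20 nM; compound exposure 15 min at room temperature before reaction start.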
Giardia FBPA inh = Giardia lamblia aldolase inhibition; purified Giardia FBPA; AID 2451; A8B2U2; Potency, µM (series often up to 59.6 µM), inactives show top-dose activity, negative = inhibition, hits mostly inhibitors; actives 0.71% (n = 290,000); further: nearly all actives have a fitted effect of over 55% in size
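Giardia FBPA (40 nM reagent) was preincubated 10 min at RT with compound (up to 57.5 uM final), then substrate plus GAPDH/TPI/NAD/arsenate coupling system with diaphorase/resazurin was added; resorufin fluorescence (525/598 nm) was read after 20 min.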
LmPK inh = LmPK (Leishmania mexicana) enzyme inhibition; purified LmPK, Kinase-Glo ATP luminescence, 1 h; Q27686; actives 0.37% (n = 290,000); Potency, µM (doses to about 57.5 µM), without a hit: at the top dose activity change, negative = inhibition, hits mostly inhibitors; AID 1721
Target sequence (Q27686 whole entry, looked up): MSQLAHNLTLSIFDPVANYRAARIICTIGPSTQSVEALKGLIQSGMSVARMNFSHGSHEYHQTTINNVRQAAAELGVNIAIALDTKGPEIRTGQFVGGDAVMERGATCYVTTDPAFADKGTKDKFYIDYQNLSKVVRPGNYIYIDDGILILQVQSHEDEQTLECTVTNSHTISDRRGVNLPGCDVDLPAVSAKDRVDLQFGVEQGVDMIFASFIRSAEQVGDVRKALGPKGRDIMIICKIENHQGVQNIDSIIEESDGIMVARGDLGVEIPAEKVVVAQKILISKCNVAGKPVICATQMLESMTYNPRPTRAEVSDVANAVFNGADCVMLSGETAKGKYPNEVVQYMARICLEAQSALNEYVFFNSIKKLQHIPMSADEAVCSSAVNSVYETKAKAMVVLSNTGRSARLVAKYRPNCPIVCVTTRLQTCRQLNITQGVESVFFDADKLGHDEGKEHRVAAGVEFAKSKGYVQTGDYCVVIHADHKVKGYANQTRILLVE
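Purified LmPK (0.1 nM) converted ADP (0.1 mM) to ATP with PEP (0.5 mM) in imidazole buffer pH 7.2 with KCl and MgCl2, 1 h at room temperature. ATP was read by Kinase-Glo luminescence; data normalized to uninhibited and no-enzyme controls.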
An asterisk follows results filed as active; u = inconclusive; x = no result shown. Unless noted, the call rests on the fitted dose curve; in most records, active means well fitted curve in the direction sought with a large enough effect; inconclusive means small, poorly fitted or top-dose-only effect, or another doubt; inactive means no such curve, though single readings can be large; an effect the other way counts as inactive or inconclusive. On the % scale 0 is the no-effect control and ±100 the full control effect; potency means the concentration at half of the fitted maximal effect.

SMILES	RE007 growth inh	TbPYK inhibitor	Sm TGR inh	Giardia FBPA inh	LmPK inh
COc1cnc(-c2ccccn2)nc1NC(C)C	-23.0%	5.7%	-2.1%	u	-29.1%
Cc1nc2ccc(Cl)cc2[nH]1	-7.9%	2.4%	x	x	x
Cc1nc2ccccc2c(=O)n1Cc1ccco1	-0.9%	0.8%	0.0%	4.9%	6.3%
COc1cccc(CNc2ccccn2)c1O	1.6%	0.6%	28.2µM*	12.4%	-0.4%
CN(C)c1ccc(N2C(=NC(=O)CCC3CCCC3)SC3CS(=O)(=O)CC32)cc1 (stereo unspecified)	-23.6%	-17.2%	-3.1%	-9.4%	7.8%
O=C1C=C(N(CCO)Cc2ccccc2)c2ccccc2C1=O	-29.8%	-5.1%	u	0.354µM*	-9.1%
O=C1CC(c2ccccc2)CC(=O)C1CS(=O)(=O)c1ccccc1 (stereo unspecified)	0.6%	-21.6%	0.708µM*	-29.5%	-0.6%
CCN(CC(=O)Nc1c(F)cccc1F)C(=O)c1ccc(S(=O)(=O)N2CCCCCC2)cc1	-16.8%	1.4%	6.9%	x	x
CCCCn1c(O)c(C(CC)=NCCN2CCOCC2)c(=O)[nH]c1=O	-14.7%	u	17.8µM*	-17.0%	1.1%
S=c1nc(-c2ccccc2)n(CCCN2CCOCC2)c2c1CCCC2	-0.7%	1.9%	u	-9.4%	-1.8%
CCOC1CCCC(n2cnc3c(=S)nc[nH]c32)O1 (stereo unspecified)	8.5%	-15.5%	x	x	x
COc1cccc2c(=O)c3c([nH]c12)OC(C)(C)C3	2.9%	28.0%	x	x	x
Cn1cccc1/C=C1/C(=O)NC(=O)N(Cc2ccc(F)cc2)C1=O	-7.0%	-4.8%	-10.9%	5.0%	-2.8%
COc1cccc(-c2noc(CCC(=O)N3CCN(c4cc(C)ccc4C)CC3)n2)c1	6.2%	-6.5%	x	x	x
OCCNC(=S)NCCc1ccccc1	-14.9%	-2.6%	2.4%	0.3%	-0.7%
Cc1ccc(C)c(-n2c(-c3csc(C)c3)n[nH]c2=S)c1	-5.1%	u	-4.5%	0.2%	7.94µM*
CN(C)CCNc1oc(COc2ccc(Cl)cc2Cl)nc1C#N	-9.3%	0.3%	u	-11.1%	3.0%
CCOC(=O)CCSc1n[nH]c(=S)s1	2.0%	-28.4%	17.8µM*	u	22.9%
CCOc1ccc(C(=O)NC2C(=O)N3C(C(=O)O)=C(COC(C)=O)CSC23)cc1OCC (stereo unspecified)	-24.0%	0.4%	22.4µM*	x	x
O=C1/C(=C/N(C(=O)c2ccco2)c2ccc(Br)cc2)Sc2ccccc21	-17.1%	-6.2%	12.6µM*	0.5%	-19.5%
CN(C)c1ccc(/C=N/N=C/c2ccccc2O)cc1	2.0%	-15.0%	6.0%	-8.5%	-7.8%
COC(=O)c1cc(=O)n(-c2ccccc2)c(=Nc2ccccc2)s1	-0.2%	0.8%	39.8µM*	1.0%	-3.6%
O=C(COc1ccc(-c2nnco2)cc1)Nc1c(Cl)cccc1C(F)(F)F	2.3%	-4.5%	2.5%	x	x
Cc1cc(C(=O)c2ccccc2)c(NC(=O)CCl)s1	-4.0%	-11.0%	7.94µM*	-0.6%	2.8%
COCCCNC(=O)C1CCC(CNS(=O)(=O)c2ccc3c(c2)CC(C)N3C(=O)C2CC2)CC1 (stereo unspecified)	-5.2%	-2.4%	1.4%	x	-1.9%
Cc1sc(NC(=O)c2ccco2)c(CN2CCN(c3ccccn3)CC2)c1C	8.1%	4.1%	-17.4%	-16.2%	3.7%
CC(=O)c1ccc(S(=O)(=O)NCCCC(=O)N(C)Cc2ccc3c(c2)OCO3)cc1	13.5%	-6.8%	15.8µM*	x	x
O=C(COC(=O)c1cccs1)c1ccc2c(c1)OCCO2	u	u	1.9%	1.6%	12.6µM*
